# In PubChem BioAssay AID485281 (National Center for Advancing Translational Sciences (NCATS), 2010):
# Among all 350,000 compounds or so, about 260 (0.074%) were called active. Inconclusive results (about 8%) are left out. Only a selection was taken, and actives are over-represented in it overall. Values without a mark were called inactive. Calls come from the whole dose curve; as a rule, active = well fitted inhibition curve with a large enough effect; inconclusive = small, poorly fitted or top-dose-only effect; inactive = no such curve, though single readings can be large or run the other way.
# Molecular target: Ferritin light chain (Equus caballus) (UniProt P02791)
# Sequence (P02791 2-175 limits assumed): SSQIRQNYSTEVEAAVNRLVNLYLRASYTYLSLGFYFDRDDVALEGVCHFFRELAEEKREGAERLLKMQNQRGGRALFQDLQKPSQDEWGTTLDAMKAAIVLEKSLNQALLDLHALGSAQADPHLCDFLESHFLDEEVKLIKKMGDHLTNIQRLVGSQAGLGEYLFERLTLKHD
# Experiment: qHTS Assay for Identification of Novel General Anesthetics; note: nearly all actives have a fitted effect of over 20% in size
# Conditions: apoferritin/1-aminoanthracene competitive binding, fluorescence; series mostly up to 77.5 µM; activity change, negative = displacement: at the top concentration
# Description: Source: NIH Chemical Genomics Center [NCGC]
# Assay Submitter: Roderic Eckenhoff, University of Pennsylvania
# Screening Center PI: Christopher P. Austin, NIH
# Probe Development: NIH Chemical Genomics Center [NCGC]
# Anesthetic development has remained a largely empirical process. There are growing concerns about the cognitive effects of known general anesthetics and acceleration of the onset of neurodegenerative disease. The compounds' toxicity and multiple specific binding targets in the mammalian brain [4] has made them less attractive as drug leads. In this assay, a GABAergic mimetic model system, apoferritin and a profluorescent 1-aminoanthracene ligand (1-AMA), was used to construct a competitive binding assay for identification of novel general anesthetics. The assay was validated for 1-AMA using other known anesthetics, such as isoflurane (CID:3763) and propofol (CID: 4943), [6].
# [1] S.L. Bianchi, T. Tran, C. Liu, S. Lin, Y. Li, J.M. Keller, R.G. Eckenhoff, and M.F. Eckenhoff, Brain and behavior changes in 12-month-old Tg2576 and nontransgenic mice exposed to anesthetics. Neurobiol Aging 29 (2008) 1002-10.
# [2] Z. Xie, Y. Dong, U. Maeda, R.D. Moir, W. Xia, D.J. Culley, G. Crosby, and R.E. Tanzi, The inhalation anesthetic isoflurane induces a vicious cycle of apoptosis and amyloid beta-protein accumulation. J Neurosci 27 (2007) 1247-54.
# [3] P. Honegger, and J.M. Matthieu, Selective toxicity of the general anesthetic propofol for GABAergic neurons in rat brain cell cultures.
# [4] M.F. Eckenhoff, K. Chan, and R.G. Eckenhoff, Multiple specific binding targets for inhaled anesthetics in the mammalian brain. J Pharmacol Exp Ther 300 (2002) 172-9.
# [5] C.A. Butts, J. Xi, G. Brannigan, A.A. Saad, S.P. Venkatachalan, R.A. Pearce, M.L. Klein, R.G. Eckenhoff, and I.J. Dmochowski, Identification of a fluorescent general anesthetic, 1-aminoanthracene. Proc Natl Acad Sci U S A 106 (2009) 6501-6.
# [6] W.A. Lea, J. Xi, A. Jadhav, L. Lu, C.P. Austin, A. Simeonov, and R.G. Eckenhoff, A high-throughput approach for identification of novel general anesthetics. PLoS One 4 (2009) e7150.
# Three uL of reagents (free 1-AMA (50% saturated solution of 1-aminoanthracene
# in PBS) in columns 3, 4 as negative control and 1-AMA/apoferritin mixture (10 uM horse-spleen apoferritin in 50% saturated 1-aminoanthracene in PBS) in columns 1, 2, 5-48) was dispensed into 1536-well Greiner black assay plates. Compounds (23 nL) were transferred via Kalypsys pintool equipped with 1,536-pin array (10 nL slotted pins, V&P Scientific, San Diego, CA). Titration of the positive control, propofol, were delivered via pin transfer from separate control plates to the 2nd column of each assay plate. The starting concentration of the control, dissolved in DMSO, was at 160 mM, followed by two-fold dilution points in duplicate, for a total of 16 concentrations. The plates were incubated for 10 min at room temperature, and then read on an EnVision HTS multilabel reader (Perkin-Elmer, Waltham, MA) (end point read, 3 min/plate) using Fura2 BFP excitation filter (380 nm, bandwidth 10 nm) and fluorescein emission filter (535 nm, bandwidth 25 nm) set. A LANCE/DELFIA dichroic mirror with a cutoff wavelength at 400 nm was used to maximize signal accuracy and strength. Vehicle-only plates, with DMSO being pin-transferred to the entire column 5-48 compound area, were inserted uniformly at the beginning and the end of each library in order to monitor for and record any shifts in the background. Activity was computed as the normalized fluorescence response relative to free 1-AMA and 1-AMA/apoferritin complex values. Concentration-effect relationships were derived by using curve fitting algorithms developed in-house (http://ncgc.nih.gov/pub/openhts/). A four parameter Hill equation was fitted to the concentration-response data by minimizing the residual error between the modeled and observed responses.
# % is set by controls: 0 for no effect and ±100 for the full control effect; potency is the fitted concentration of half-maximal effect.
Compound,"activity change, negative = displacement [%]",Potency
CCOc1ccc(C(=O)Nc2ccc3nc4c(c(Nc5ccccc5OC)c3c2)CCCC4)cc1,-7.47,–
CCc1ccc(NC(=O)c2sc3nc4c(cc3c2N)CN(CC)CC4)cc1,-8.24,–
CC(C)c1ccc(OCC(=O)N(Cc2ccc(N(C)C)cc2)C2CCS(=O)(=O)C2)cc1 (configuration not stated),0.697,–
COc1ccc(-c2onc(C)c2C)cc1S(=O)(=O)NCCc1ccccc1,-9.42,–
COC(=O)CSc1ccc2nnc(CCNS(=O)(=O)c3ccc(C)cc3)n2n1,–,inactive
Cc1ccc(NC(=O)c2ccc3[nH]c(C)cc(=O)c3c2)c(C)c1,-7.2,–
Cc1cc(C)cc(-n2ccnc2SCC(=O)Nc2nc3ccccc3s2)c1,60.5,–
CCOc1cc(-c2nnc(SCC(=O)NC3CCCCC3)nc2-c2ccc(OC)c(OCC)c2)ccc1OC,3.53,–
COc1cc(OC)c(NC(=O)N2CC3CCCN3c3ccccc32)cc1Cl (configuration not stated),-13.5,–
Cc1ccc(-c2cc(N)n(Cc3cccc(Cl)c3)n2)cc1,-0.129,–
Nc1nonc1C(=O)NCCc1ccccc1,–,17.8 µM (active)
COc1ccc(OC)c(NC(=O)/C=C/c2ccc(C)o2)c1,-9.12,–
COc1cc(OC)c(C(=O)N2CCCC2)cc1OC,-10.8,–
Cc1ccc2occ(/C=N/NC(=O)c3ccccc3C)c(=O)c2c1,–,25.1 µM (active)
CCOCCCn1c(SCC(=O)Nc2ccc(CC)cc2)nc2ccccc2c1=O,-9.21,–
COc1ccc(C2Sc3ccccc3NC3=C2C(=O)c2ccccc23)c(OC)c1OC (configuration not stated),-0.239,–
O=C(Nc1ccc(Br)cc1)c1ccc(Br)c(S(=O)(=O)NCc2ccccc2)c1,-4.58,–
O=S(=O)(NCC(c1ccccc1)N1CCc2ccccc21)c1ccccc1 (configuration not stated),51.7,–
COC(=O)c1ccc(NC(=O)CCc2c(C)nn(-c3ccc(N4CCCC4)nn3)c2C)cc1,-7.89,–

Compound,"activity change, negative = displacement [%]",Potency
Cc1ccc(CCNC(=O)c2ccc(CS(=O)(=O)Cc3cccc(C)c3)o2)cc1,-18.4,–
C=CC(=O)c1ccc2ccccc2c1,–,17.8 µM (active)
O=C(CN1c2ccccc2S(=O)(=O)c2ccccc21)Nc1cccc(C(F)(F)F)c1,8.17,–
CCc1ccc(NC(=O)c2cc3c(=O)n(Cc4cccnc4)ccc3nc2C)cc1,-2.71,–
COc1ccc(NC(=O)CSc2nccn2Cc2ccc3c(c2)OCO3)cc1,-10.6,–
O=C(CCc1nc(CN2CCN(S(=O)(=O)c3ccc(Cl)cc3)CC2)no1)N1CCCCC1,8.4,–
Cc1ccc(C)c(NC(=O)CSC2=Nc3ccccc3N=C(c3ccc(F)cc3)C2)c1,-1.36,–
COc1ccc(C(=O)Nc2ccc(-n3nncc3-c3ccccc3)cc2)cc1OC,-2.67,–
O=C(Nc1ccccc1F)C(c1ccccc1)N1Cc2ccccc2C1=O (configuration not stated),-7.39,–
O=C(O)c1ccccc1-c1ccccc1C(=O)NCCc1ccccc1,-2.83,–
CCOc1ccc(CN2CCNC(=O)C2CC(=O)NCCCC2CCCC2)cc1 (configuration not stated),–,31.6 µM (active)
COc1ccc(CCn2cc3c(c2-c2ccc(Br)cc2)c(=O)n(C)c(=O)n3C)cc1OC,0.216,–
O=S(=O)(c1ccccc1)c1nc(-c2ccc(Cl)cc2Cl)oc1N1CCCCC1,643,–
CC(C)c1ccc(NC(=O)C2CCN(c3nc(-c4ccc(C(C)C)cc4)no3)CC2)cc1,40.1,–
O=C(Cn1cc(SCc2cccc(Cl)c2)c2ccccc21)N1CCCCC1,38.8,–
COc1ccc(NC(=O)c2ccco2)cc1NC(=O)COc1ccc(C)c(C)c1,-12.7,–
COc1ccc(OCC(=O)Nc2cccc(C(=O)OCc3cc(=O)n4nc(C)sc4n3)c2)cc1,52.4,–
CCOC(=O)CN1C(C(=O)c2ccccc2)=C(OC(=O)C(C)(C)C)c2ccccc2S1(=O)=O,-5.44,–
CCCn1c2ccccc2c2cnn(CC(=O)NCC3CCN(Cc4ccc(C)cc4)CC3)c(=O)c21,2.12,–

Compound,"activity change, negative = displacement [%]",Potency
Cc1nccn1CCCNC(=O)CC1C(=O)NCCN1Cc1ccc(Cl)c(F)c1 (configuration not stated),-5.87,–
CCOc1ccc(N(CC)S(=O)(=O)N2CCCC(C(=O)NCc3ccc(SC)cc3)C2)cc1 (configuration not stated),91.3,–
c1ccc2c(NC3C4CC5CC(C4)CC3C5)nc(N3CCOCC3)nc2c1 (configuration not stated),89.7,–
Cc1cc(C(=O)Nc2cccc(C(F)(F)F)c2)c2c(C)nn(-c3cccc(F)c3)c2n1,52.9,–
COc1ccc(-n2ccn(CC(=O)Nc3ccc(C)c(C)c3)c(=O)c2=O)cc1OC,-4.83,–
CC(C)S(=O)(=O)c1oc(-c2ccc(F)cc2)nc1S(=O)(=O)c1ccc(F)cc1,-17,–
Cc1ccc2oc3c(c(=O)c2c1)C(c1ccc([N+](=O)[O-])cc1)N(CCCN1CCOCC1)C3=O (configuration not stated),2.9,–
CC(C)c1ccc(NC(=O)c2ccc(Cn3nc(N4CCN(c5ccccc5)CC4)ccc3=O)o2)cc1,-20.7,–
CCOC(=O)c1scc(-c2ccccc2)c1S(=O)(=O)Nc1ccccc1F,57.3,–
Cc1cccc(N2CCN(C3=C(c4ccccc4)C(=O)c4ccccc43)CC2)c1C,6.14,–
CN(C)CCCn1c(-c2ccc(Cl)cc2)csc1=Nc1ccccc1,9.73,–
O=C(CC1C(=O)NCCN1Cc1ccc(-c2ccccc2)cc1)NCC1CCOCC1 (configuration not stated),-9.06,–
CCOc1cccc2c1N[C@@H](c1ccc(C(=O)O)cc1)[C@H]1CC=C[C@@H]21,-3.52,–
O=C1CCCc2cc(S(=O)(=O)N3CCCC(C(=O)NCc4ccccc4)C3)ccc2N1 (configuration not stated),-3.62,–
COc1ccc(CNC(=O)CCc2c(C)nn(-c3ccc(N4CCCC4)nn3)c2C)cc1,-8.08,–
CCN(CC)c1ccc(NS(=O)(=O)c2cc(-c3cc(C)no3)ccc2C)c(C)c1,-16.1,–
Nc1ccc(C(=O)OCC(=O)NC2CCS(=O)(=O)C2)cc1[N+](=O)[O-] (configuration not stated),-8.39,–
COC(=O)c1cc(OCC(=O)NC2CCCc3ccccc32)cc(C(=O)OC)c1 (configuration not stated),0.832,–
CCOc1ccc(NC(=O)CCc2c(C)nn(-c3ccc(N4CCCC4)nn3)c2C)cc1,42.2,–
